Laboratory results as given in PubChem BioAssay (NCI).
The panel holds about 83,000 compounds, 20% with a hit somewhere; the sample as a whole holds those more often.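 Values shown are percent growth following 48 h exposure of cells in 96-well plates to a single concentration of compound; below 10 was considered active.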 Active and inactive are the calls of the source.

Assays:
Experiment in all cases: NCI-60 one-dose screen, 48 h (100 = growth as untreated, 0 = no growth, -100 = all killed)
NCI-H23 lung = conditions: 10 µM unless noted
NCI-H226 lung = conditions: 10 µM unless noted
NCI-H322M lung = conditions: 10 µM unless noted
HOP-62 NSCLC = conditions: 10 µM unless noted
NCI-H460 lung = conditions: 10 µM unless noted
HOP-92 NSCLC = conditions: 10 µM
A549/ATCC NSCLC = conditions: 10 µM unless noted
786-0 renal = conditions: 10 µM unless noted
COLO 205 colon = conditions: 10 µM unless noted
NCI-H522 lung = conditions: 10 µM unless noted

Measured: growth

CC1(C)[C@@H](O)CC[C@]2(C)[C@H]3CC[C@@H]4[C@H]5[C@H](C(=O)/C=C\c6ccccn6)CC[C@]5(O)CC[C@@]4(C)[C@]3(C)CC[C@@H]12
inactive: NCI-H23 lung 31.7% | NCI-H226 lung 16.3% | NCI-H322M lung 84.3% | HOP-62 NSCLC 73.6% | NCI-H460 lung 15.6% | HOP-92 NSCLC 60.9% | A549/ATCC NSCLC 49.7% | 786-0 renal 32.7% | COLO 205 colon 67.7%

O=C(Nc1cccc(C(F)(F)F)c1)c1cc(-c2ccc(F)cc2F)ccc1O
inactive: HOP-62 NSCLC 12.8% | 786-0 renal 14.9% | COLO 205 colon 75.5%
active: NCI-H23 lung -4.34% | NCI-H226 lung 9.06% | NCI-H322M lung 4.46% | NCI-H460 lung 2.67% | HOP-92 NSCLC -26.2% | NCI-H522 lung -4.56% | A549/ATCC NSCLC 7.54%

Cc1cc2nc(C(Cl)Cl)nc(-c3cccs3)n2n1
active: NCI-H322M lung -20.6% | HOP-62 NSCLC -2.2% | NCI-H460 lung -39% | HOP-92 NSCLC -10.8% | A549/ATCC NSCLC -23.5% | COLO 205 colon -44.3%
inactive: NCI-H23 lung 10.5% | NCI-H226 lung 86.7% | NCI-H522 lung 46.8% | 786-0 renal 77.5%

NC(N)=Nc1ccc(Oc2cccc(NC(N)=Nc3ccc(Br)cc3)c2)cn1
inactive: NCI-H23 lung 61.1% | NCI-H226 lung 81.3% | NCI-H322M lung 65.1% | HOP-62 NSCLC 65.6% | NCI-H460 lung 46.7% | HOP-92 NSCLC 29% | A549/ATCC NSCLC 53.5% | 786-0 renal 68.7% | COLO 205 colon 16.5%

NS(=O)(=O)c1ccc(Nc2nc(N/N=C/c3c[nH]c4ccccc34)nc(Nc3ccccc3)n2)cc1
inactive: NCI-H23 lung 47.1% | NCI-H226 lung 42% | NCI-H322M lung 54.4% | HOP-62 NSCLC 63.8% | NCI-H460 lung 41.2% | HOP-92 NSCLC 61.4% | NCI-H522 lung 31.6% | A549/ATCC NSCLC 78.3% | 786-0 renal 41.8% | COLO 205 colon 40.9%

CS(=O)(=O)Nc1cc(-c2ccc3ncc(C#N)c(NCc4ccccc4)c3c2)cnc1Cl
inactive: NCI-H322M lung 16.5%
active: NCI-H23 lung 0.346% | NCI-H226 lung -9.59% | HOP-62 NSCLC 2.7% | NCI-H460 lung 3.01% | HOP-92 NSCLC -16.8% | A549/ATCC NSCLC 7.72% | 786-0 renal 0.0627% | COLO 205 colon 6.54%

CS(=O)(=O)Nc1cc(-c2ccc3ncc(C#N)c(NCc4ccccc4O)c3c2)cnc1Cl
inactive: NCI-H226 lung 16.9% | NCI-H322M lung 16.1% | NCI-H522 lung 12.8% | A549/ATCC NSCLC 15.8%
active: NCI-H23 lung -7.77% | HOP-62 NSCLC 3.57% | NCI-H460 lung 7.88% | HOP-92 NSCLC -10.8% | 786-0 renal 8.24% | COLO 205 colon 8.91%

COc1ccc2c(c1)c(CC(=O)[Se]CC#N)c(C)n2C(=O)c1ccc(Cl)cc1
active: NCI-H23 lung -11.3% | NCI-H322M lung -1.05% | NCI-H522 lung -51.3% | A549/ATCC NSCLC -9.27% | COLO 205 colon -24.8%
inactive: NCI-H226 lung 29.6% | HOP-62 NSCLC 14.1% | NCI-H460 lung 14.5% | HOP-92 NSCLC 26.3% | 786-0 renal 47.3%

NC(N)=Nc1ccc(Oc2cccc(NC(N)=Nc3ccc(I)cc3F)c2)cc1
inactive: NCI-H23 lung 77.4% | NCI-H226 lung 88.2% | NCI-H322M lung 80.4% | HOP-62 NSCLC 76.4% | NCI-H460 lung 65.9% | HOP-92 NSCLC 39% | A549/ATCC NSCLC 68.7% | 786-0 renal 86.4% | COLO 205 colon 48.9%

CN(C)CCNC(=O)c1ccc(-c2nc3ccc4[nH]ncc4c3c3c2CCC3)cc1
active: NCI-H23 lung -15.2% | NCI-H322M lung 6.34% | HOP-62 NSCLC 5.66% | NCI-H460 lung 1.65% | HOP-92 NSCLC -29.8% | NCI-H522 lung -40.6% | A549/ATCC NSCLC 7.96% | COLO 205 colon -11.6%
inactive: NCI-H226 lung 10.8% | 786-0 renal 12%

CCc1ccc(SC2c3ccc(N(CC)CC)cc3Oc3nc(N)c(C#N)c(N)c32)cc1 (stereo not drawn)
active: NCI-H23 lung -85.1% | NCI-H226 lung -84.1% | NCI-H322M lung -76.6% | HOP-62 NSCLC 3.17% | NCI-H460 lung -58.3% | HOP-92 NSCLC -44.1% | A549/ATCC NSCLC -0.807% | 786-0 renal -89.2% | COLO 205 colon -52.8%

COc1ccccc1NC1=C(Cl)C(=O)c2nc(C)ccc2C1=O
inactive: NCI-H226 lung 29.6% | NCI-H322M lung 71.1% | HOP-62 NSCLC 74.1% | NCI-H460 lung 70.8% | A549/ATCC NSCLC 101% | COLO 205 colon 111%
active: NCI-H23 lung -8.37% | HOP-92 NSCLC -83.8% | NCI-H522 lung -48.5% | 786-0 renal 9.17%

NS(=O)(=O)c1ccc(Nc2nc(Nc3ccccc3)nc3nnc(SCC(=O)NC4CCCCC4)n23)cc1
inactive: NCI-H23 lung 109% | NCI-H226 lung 100% | NCI-H322M lung 104% | HOP-62 NSCLC 103% | NCI-H460 lung 106% | HOP-92 NSCLC 105% | A549/ATCC NSCLC 108% | 786-0 renal 103% | COLO 205 colon 110%

Cc1ccc(NC(=O)CNc2cc(C(N)=O)cc(F)c2C)c(Cl)c1
inactive: NCI-H23 lung 86.9% | NCI-H226 lung 80.5% | NCI-H322M lung 102% | HOP-62 NSCLC 71.8% | NCI-H460 lung 102% | HOP-92 NSCLC 74.9% | A549/ATCC NSCLC 91.9% | 786-0 renal 92.9% | COLO 205 colon 112%

COc1ccccc1C(=O)Nc1cccc2c1C(=O)C(=O)C=C2
inactive: NCI-H23 lung 85.5% | NCI-H226 lung 99.9% | NCI-H322M lung 112% | HOP-62 NSCLC 94.8% | NCI-H460 lung 103% | HOP-92 NSCLC 113% | A549/ATCC NSCLC 88.7% | 786-0 renal 92.2% | COLO 205 colon 71.5%

CC1(C)CC[C@]2(CN)CC[C@]3(C)C(=CC[C@@H]4[C@@]5(C)CCCNC(C)(C)[C@@H]5CC[C@]43C)[C@H]2C1
inactive: NCI-H23 lung 104% | NCI-H226 lung 105% | NCI-H322M lung 99% | HOP-62 NSCLC 93.9% | NCI-H460 lung 99.5% | HOP-92 NSCLC 81.2% | NCI-H522 lung 105% | A549/ATCC NSCLC 92.2% | 786-0 renal 92.8% | COLO 205 colon 109%

O=C(CSc1nnc(-c2ccc3nc(-c4ccccc4)[nH]c3c2)o1)Nc1ccc(C(=O)/C=C/c2ccccc2)cc1
inactive: NCI-H23 lung 100% | NCI-H226 lung 106% | NCI-H322M lung 102% | HOP-62 NSCLC 104% | NCI-H460 lung 113% | HOP-92 NSCLC 149% | NCI-H522 lung 93.4% | A549/ATCC NSCLC 106% | 786-0 renal 102% | COLO 205 colon 110%

Cn1ccnc1C(=O)/C=C/c1ccc(NC(=O)c2ccc(F)cc2)cc1
inactive: NCI-H23 lung 13.4% | NCI-H226 lung 45.3% | NCI-H322M lung 46.3% | HOP-62 NSCLC 64.5% | HOP-92 NSCLC 47.2% | A549/ATCC NSCLC 34.8% | 786-0 renal 22.1% | COLO 205 colon 75.4%
active: NCI-H460 lung -19.7%

CCN1CCN(Cc2cn(-c3ccc(S(N)(=O)=O)cc3)nn2)CC1
inactive: NCI-H23 lung 108% | NCI-H226 lung 96.5% | NCI-H322M lung 106% | HOP-62 NSCLC 107% | NCI-H460 lung 108% | HOP-92 NSCLC 104% | NCI-H522 lung 97.8% | A549/ATCC NSCLC 109% | 786-0 renal 102% | COLO 205 colon 109%

C=C(C)[C@@H]1CC[C@]2(C(=O)NCCCCCN(CCC#N)CCC#N)CC[C@]3(C)[C@H](CC[C@@H]4[C@@]5(C)CCC(=O)C(C)(C)[C@@H]5CC[C@]43C)[C@@H]12
inactive: NCI-H23 lung 95.3% | NCI-H226 lung 92.8% | NCI-H322M lung 116% | HOP-62 NSCLC 82.6% | NCI-H460 lung 87.5% | HOP-92 NSCLC 97% | A549/ATCC NSCLC 90.9% | 786-0 renal 92% | COLO 205 colon 111%

Cc1ccc(-c2cc3nc(C(Cl)Cl)nc(-c4cccs4)n3n2)cc1
inactive: NCI-H23 lung 83.9% | NCI-H226 lung 87.3% | NCI-H322M lung 38.6% | HOP-62 NSCLC 54.1% | HOP-92 NSCLC 80% | NCI-H522 lung 97.9% | A549/ATCC NSCLC 67.9% | 786-0 renal 100% | COLO 205 colon 43.7%
active: NCI-H460 lung 3.91%

CC(=O)N1C(=S)NC(=O)C1CC(C)C (stereo not drawn)
inactive: NCI-H23 lung 106% | NCI-H226 lung 100% | NCI-H322M lung 97.6% | HOP-62 NSCLC 99.8% | NCI-H460 lung 106% | HOP-92 NSCLC 98.9% | NCI-H522 lung 94.9% | A549/ATCC NSCLC 101% | 786-0 renal 97.6% | COLO 205 colon 110%

O=S(=O)(NCCNc1nccc(-n2cnc3ccccc32)n1)c1ccc(C(F)(F)F)cc1
inactive: NCI-H23 lung 54.5% | NCI-H226 lung 62.7% | NCI-H322M lung 85.3% | HOP-62 NSCLC 66.1% | NCI-H460 lung 57.8% | HOP-92 NSCLC 54.9% | NCI-H522 lung 38.2% | A549/ATCC NSCLC 55.4% | 786-0 renal 69.6% | COLO 205 colon 64.9%

CCc1cccc(NC(=O)CNc2cc(S(=O)(=O)N(C)C)cc(C)c2C)c1
inactive: NCI-H23 lung 81.4% | NCI-H226 lung 77% | NCI-H322M lung 105% | HOP-62 NSCLC 73.8% | NCI-H460 lung 102% | HOP-92 NSCLC 72% | A549/ATCC NSCLC 85.2% | 786-0 renal 85.2% | COLO 205 colon 111%

Oc1[nH]c2ccccc2c1Nn1c(N=N/C=c2/ccc3c(c2)C=NN=3)n[nH]c1=S
inactive: NCI-H23 lung 89.6% | NCI-H226 lung 93.9% | NCI-H322M lung 107% | HOP-62 NSCLC 75.6% | NCI-H460 lung 110% | HOP-92 NSCLC 76.6% | A549/ATCC NSCLC 99.9% | 786-0 renal 96.7% | COLO 205 colon 30.9%
